Most compounds without a hit are left out; they make up all but 0.37% or so of the library.
Rab2 wt GTP: modulators of GTP binding to Rab2A wildtype, primary screen, biochemical, dog, bead-based flow cytometry, multiplex. Ras-related protein Rab-2A (Canis lupus familiaris), P61105. GST-Rab2 wt beads, Bodipy-GTP binding. GTP binding activity, % at 10 µM. hit rate 0.19% among 190,000. AID 760, 2007;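 active = GTP binding activity at least 20 points away from 100%, either lowered or raised; inconclusive = signal likely due to the compound's own green fluorescence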
HRas wt GTP: modulators of GTP binding to HRas wildtype, primary screen, biochemical, bead-based flow cytometry, multiplex; GST-Ras wt beads, Bodipy-FL-GTP binding; actives lie on both sides; GTP binding activity, % at 10 µM; hit rate 0.14% among 190,000; AID 759, 2007;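 active = GTP binding activity at least 20% away from the 100% baseline, either lowered as inhibitor or raised as activator; inconclusive = flagged as likely green fluorescent, judged across all proteins in the well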
Target sequence (P01112 whole entry, looked up): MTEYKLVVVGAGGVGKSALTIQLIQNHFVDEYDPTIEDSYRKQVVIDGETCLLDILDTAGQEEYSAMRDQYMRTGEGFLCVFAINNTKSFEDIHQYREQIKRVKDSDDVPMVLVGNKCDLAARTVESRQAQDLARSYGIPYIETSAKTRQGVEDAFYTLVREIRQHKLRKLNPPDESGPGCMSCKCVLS
Rac1 wt modul: wildtype Rac1 GTP binding modulators, primary screen, biochemical, GST-Rac1 beads, flow cytometry, multiplex; GTP binding activity (% of control), % at 10 µM; Ras-related C3 botulinum toxin substrate 1 (Homo sapiens), P63000; fluorescent GTP binding; actives lie on both sides; 0 = cold GTP competed, 100 = untreated; hit rate 0.27% among 190,000;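 active = GTP binding activity at least 20 points away from the 100% control level, either lower or higher; inconclusive = compound flagged as likely green fluorescent, judged across all proteins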
Rac1 act GTP bind: GTP binding modulators of activated mutant Rac1, primary screen, biochemical, bead-based flow cytometry, multiplex, fluorescent GTP; Ras-related C3 botulinum toxin substrate 1 (Homo sapiens), P63000; GST-Rac1 activated beads; actives lie on both sides; 100% means binding = to untreated wells; percent activity (GTP binding), % at 10 µM; hit rate 0.11% among 190,000; AID 764, 2007;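 active = GTP binding at least 20 percentage points away from the 100% baseline, in either direction, so actives lie on both sides; inconclusive = Compound likely fluorescent itself, or too few beads counted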
Rab7 wt modul: modulators of GTP binding to Rab7, primary screen, biochemical, wildtype, multiplex bead flow cytometry | Rab7 GTPase wild type (dog), Bodipy-FL-GTP binding | GST-Rab7 beads, fluorescent GTP binding; actives lie on both sides; untreated = 100%, excess cold GTP = 0% | GTP binding activity (percent of control), % at 10 µM | hit rate 0.055% among 190,000;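 active = fluorescent GTP binding to Rab7 beads changed by at least 20 points from the 100% baseline, either direction, mostly lower; inconclusive = compound itself probably fluorescent, or too few beads counted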;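 note: median green fluorescence of bound Bodipy-FL-GTP per Rab7 bead population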
Cdc42 wt: modulators of GTP binding to wildtype Cdc42, primary screen, biochemical, multiplex bead flow cytometry, Bodipy-GTP | GST-Cdc42 beads; actives lie on both sides | hit rate 0.2% among 190,000 | percent activity (GTP binding), % at 10 µM;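 active = percent activity GTP binding at least 20 points away from the 100% baseline, either down as inhibitor or up as activator; inconclusive = compound flagged as likely green fluorescent from well-wide comparison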;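 note: median bead fluorescence of bound Bodipy-FL-GTP at 100 nM; below 100% means less GTP binding so inhibitor and above means activator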
Target sequence (P60953 whole entry, looked up): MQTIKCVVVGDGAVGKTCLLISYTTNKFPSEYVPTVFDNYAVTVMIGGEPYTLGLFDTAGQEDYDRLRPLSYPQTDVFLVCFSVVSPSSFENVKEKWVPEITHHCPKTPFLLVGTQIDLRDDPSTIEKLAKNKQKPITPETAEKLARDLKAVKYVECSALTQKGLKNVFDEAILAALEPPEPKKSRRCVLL
A number is an active result; i = inactive; ? = inconclusive; [ ] = dose if it differs, or a comment.

SMILES	Rab2 wt GTP	HRas wt GTP	Rac1 wt modul	Rac1 act GTP bind	Rab7 wt modul	Cdc42 wt
Cc1cccc(NCC(O)Cn2cnc3c2c(=O)n(C)c(=O)n3C)c1 (stereo not given)	i	i	i	i	i	i
CCO[C@@H]1OC(C(=O)NCc2ccccc2)=C[C@H](c2coc3ccccc3c2=O)[C@H]1CCCO	i	i	i	i	i	i
Cc1ccc(/C=N/N(C)C2=NS(=O)(=O)c3ccccc32)o1	65	66	64	i	i	64
CC(C)CCN1CCN(Cc2ccc(N3CCNC3=O)cc2)CC1CCO (stereo not given)	i	i	i	i	i	i
O=C(NNc1nc2c(F)cccc2s1)c1cc(=O)c2ccccc2o1	i	i	i	76	i	i
Cc1cccc(-n2nc(CC#N)c(C#N)c2N)c1	78	i	i	i	i	i
Nc1[nH]n2c(=O)c3c(nc2c1N=Nc1ccc(Cl)cc1)CCCC3	i	i	74	i	i	i
OC(c1cccc(OCc2ccccc2)c1)c1nnc(-c2ccccc2)o1 (stereo not given)	i	i	i	i	i	i
CC(=O)Nc1ccc(NC(=O)CCn2nnc3ccccc32)cc1	35.0	32.0	i	i	39.0	i
Cc1ccc(S(=O)(=O)ON=C2CCN(S(=O)(=O)c3ccccc3)CC2)cc1	i	i	i	i	i	i
Cc1cc(N/N=C/c2ccc(O)cc2O)nc(-c2ccccc2O)n1	77	79	71	i	i	i
Cc1ccc(N=Nc2c(N)[nH]n3c(=O)c4c(nc23)CCCC4)cc1	i	i	75	i	i	i
CCCCNS(=O)(=O)c1ccc(NC(=O)Cc2ccc(OC)cc2)cc1	i	i	i	i	i	i
COc1c(C)cc(Br)cc1C(=O)O	i	i	120[activator]	i	i	i
COc1ccc(C(=O)Nc2cc(Cl)ccc2C(=O)O)cc1	i	i	i	77	i	78
Cn1nc([N+](=O)[O-])c(C(C#N)c2ccccn2)c(Cl)c1=O (stereo not given)	i	i	i	61	i	79
O=C(CCc1ccc(S(=O)(=O)NCCc2ccccc2)cc1)Nc1ccc2c(c1)OCO2	34	39	33	35	24	35
O=C(CN1C(=O)S/C(=C/c2cccnc2)C1=O)N1CCOCC1	70.0	78.0	i	i	i	i
CNC(=S)NCCc1cc2c(OC)ccc(OC)c2[nH]c1=O	i	i	i	i	i	i
Clc1ccc(Cn2ncc3c(N4CCCC4)ncnc32)cc1	i	i	i	i	i	i
Cn1cc(C=C2C(=O)CC(C)(C)CC2=O)c2ccccc21	32	38	33	34	20	31
COc1ccc(C(=O)Nc2cc(Cl)ccc2OC(=O)c2ccc(OC)cc2)cc1	i	i	i	i	i	i
Cc1nc2ccc(Cl)cc2c(-c2ccccc2Cl)c1CC(=O)O	i	i	i	i	i	i
N=C1/C(=C\c2ccc(SCc3ccco3)o2)C(=O)N=C2SC=NN12	77	74	76	i	i	72
O=C(O)c1cccc(Oc2ccc([N+](=O)[O-])cc2)c1	121[activator]	i	141[activator]	120[activator]	i	127[activator]
SMILES	Rab2 wt GTP	HRas wt GTP	Rac1 wt modul	Rac1 act GTP bind	Rab7 wt modul	Cdc42 wt
O=S(=O)(Nc1cccc(-c2cn3cccnc3n2)c1)c1ccc(-c2ccccc2)cc1	i	i	i	i	i	i
O=C(CSc1nnc(-c2cccs2)o1)c1cccs1	i	i	i	i	i	i
Cc1[nH]n2c(=O)c3c(nc2c1-c1ccc(F)cc1)CCCC3	i	i	i	i	i	i
O=C(Nc1nnc(-c2ccc3c(c2)OCCO3)o1)c1ccc(Cc2ccccc2)cc1	i	i	i	79	i	i
COc1cccc(/C=N/Nc2ccc(C(=O)O)cc2)c1O	i	i	i	i	i	i
CS(=O)(=O)N(Cc1ccccc1)c1ccc(C(=O)Nc2cccnc2)cc1	i	i	i	i	i	i
COc1ccc(C(=O)N[C@H](C(=O)OCc2cc(=O)oc3cc(C)ccc23)C(C)C)cc1	31.0	37.0	33.0	33.0	20.0	33.0
Cc1cccc(NC(=O)CSc2nc3c([nH]c4ccccc43)c(=O)n2C)c1	i	i	i	i	i	i
COc1ccc(CNC(=O)C2CCC(CNc3nc(=S)[nH]c4ccccc34)CC2)cc1 (stereo not given)	i	i	i	i	i	i
CC(C)Cc1csc(NC(=O)c2ccccc2Cl)c1C(=O)O	i	i	79	i	i	78
Cc1ccccc1CSc1nnc(C)c(=O)n1N	i	i	i	i	i	i
CCCc1cc(N2CCN(C(=O)c3ccco3)CC2)n2c(nc3ccccc32)c1C#N	79	i	i	i	i	i
COc1ccc(CCNC(=O)C2CCCN2C(=O)NC2CCCCC2)cc1OC (stereo not given)	128[activator]	122[activator]	143[activator]	i	i	141[activator]
CCCS(=O)(=O)c1nnnn1-c1cccc(OC)c1	i	i	i	78	i	i
Cc1c(NC(=O)CCN2C(=O)c3ccccc3C2=O)c(=O)n(-c2ccccc2)n1C	i	i	78	i	i	i
CSc1nnc(-c2cc(Br)ccc2N=Cc2c(C)[nH]n(-c3ccccc3)c2=O)c(=O)[nH]1	i	i	i	i	i	78
C=CCN1C(=NC(=O)CCCC(=O)O)SC2CS(=O)(=O)CC21 (stereo not given)	i	i	i	i	76.0	i
O=C(CN1C(=O)S/C(=C/c2ccncc2)C1=O)N1CCOCC1	i	i	i	i	i	i
O=C(C#Cc1cccc([N+](=O)[O-])c1)c1ccccc1	i	i	i	78	i	78
O=C(O)C1CSC(c2coc3ccccc3c2=O)N1 (stereo not given)	i	i	i	i	i	i
CN1CCc2nc3ccc(Cl)cc3c(-c3ccccc3Cl)c2C1	i	i	i	i	i	79
CCNC(=O)NC(=O)COC(=O)CCCc1nc2ccccc2s1	i	i	i	i	i	i
O=C(CSc1nccn1Cc1ccccc1)Nc1nccs1	i	i	i	i	i	i
COc1ccc2c3c(cccc13)C(=O)N(O)C2=O	i	i	79.0	i	i	i
S=C(Nc1ccc(Oc2ccccc2)cc1)NC1CCCCCC1	i	i	i	i	i	79

Screening results as filed in PubChem BioAssay.
